HCV inh – HCV inhibition; Huh7.5.1 HCVcc-Cre infection, luciferase reporter, 44 h; Potency, µM (titrated, usually from 41.8 µM), hits mostly inhibitors; 3.4% of 340,000 active; AID 651820
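Antiviral activity was scored by luciferase reporter output from cells infected with HCVcc-Cre (~0.5 moi) in presence of compound, 44 h infection period, cells seeded 1,000/well 4 h prior.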
Vaccinia mCherry – vaccinia inhibition (mCherry reporter); Vaccinia virus mCherry reporter infection, fluorescence; Potency, µM (series often up to 36.5 µM), hits mostly inhibitors; 0.63% of 310,000 active; calls by dose curve; tested in A549 cells; note: nearly all actives have a fitted effect of over 35% in size
FMDV antiviral – antivirals against foot and mouth disease virus; FMDV antiviral cell-based qHTS; Potency, µM (titrated, usually from 57.9 µM), hits mostly inhibitors; AID 1159524; 1.2% of 410,000 active; calls by dose curve; tested in HEK293T cells; note: read-out not given here; nearly all actives have a fitted effect of over 45% in size
Giardia FBPA inh – blocks Giardia fructose-bisphosphate aldolase activity; A8B2U2; purified Giardia FBPA; Potency, µM (titrated, usually from 59.6 µM), actives largely listed as inhibitors; 0.71% of 290,000 active; AID 2451; note: nearly all actives have a fitted effect of over 55% in size
Target sequence (A8B2U2 whole entry, looked up): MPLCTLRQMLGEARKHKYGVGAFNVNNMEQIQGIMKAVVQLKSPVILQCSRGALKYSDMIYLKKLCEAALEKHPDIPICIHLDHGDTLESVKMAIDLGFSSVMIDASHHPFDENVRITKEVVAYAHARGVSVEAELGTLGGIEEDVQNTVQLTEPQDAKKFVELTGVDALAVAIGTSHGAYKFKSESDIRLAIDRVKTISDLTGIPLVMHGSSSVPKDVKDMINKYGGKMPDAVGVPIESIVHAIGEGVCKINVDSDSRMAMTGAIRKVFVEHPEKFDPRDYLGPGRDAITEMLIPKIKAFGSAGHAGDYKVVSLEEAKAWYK
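Giardia FBPA (40 nM reagent) was preincubated 10 min at RT with compound (up to 57.5 uM final), then substrate plus GAPDH/TPI/NAD/arsenate coupling system with diaphorase/resazurin was added; resorufin fluorescence (525/598 nm) was read after 20 min.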
HCMV inh – blocks human cytomegalovirus replication; activity change, negative = inhibition, % at 57.5 µM; 4.5% of 410,000 active; HFF cells, HCMV-luciferase reporter, 72 h; stronger effect = lower value; in the data active = activity change below about -60%; inconclusive = no clear call, values can overlap the other calls; inactive = above about -39%
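Luciferase read-out from HCMV-luciferase-infected HFFs (MOI 1 PFU/cell) 72 h post infection at 37C; compounds added after 16 h cell attachment; activity normalized between buffer-only basal and Salinomycin (10uM) inhibitor controls.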
Vaccinia Venus – vaccinia inhibition (Venus reporter). Vaccinia virus Venus reporter expression, fluorescence. Potency, µM (titrated, usually from 36.5 µM), most hits filed as inhibitors. 0.46% of 330,000 active. AID 720580; calls by dose curve; tested in A549 cells; note: nearly all actives have a fitted effect of over 30% in size
A number is an active result; – = inactive; ? = inconclusive; · = no result shown; ! = not active in a repeat. The list is not random: actives were taken first. Their share in the collection is about 7.5%. Unless noted, calls come from the whole dose curve; as a rule, active = well fitted curve in the direction sought with a large enough effect; inconclusive = small, poorly fitted or top-dose-only effect, or another doubt; inactive = no such curve, though single readings can be large; an effect the other way counts as inactive or inconclusive.

SMILES | HCV inh | Vaccinia mCherry | FMDV antiviral | Giardia FBPA inh | HCMV inh | Vaccinia Venus
CCC(C)Sc1cccc(-c2nc3ccc(C)cn3c2NCc2ccccc2)c1 (stereo not drawn) | – | – | 31.6µM! | · | – | ?
CC(C)(C)c1ccc(C(=O)NNc2cc(Cl)cc(Cl)c2)cc1 | – | · | – | – | ? | ·
Nc1ccc(C(=O)OCc2nc3cc4ccccc4cc3[nH]2)cc1 | – | 5.01µM | – | – | -93.1 | –
CCCc1ccc(C(C)NC(=S)NC2CCCCC2)cc1 (stereo not drawn) | ? | · | – | – | -73.1 | ·
CN(C)c1ccc(C(=S)NCc2ccco2)cc1 | – | · | 16µM | – | – | –
COc1cccc(/C=N/NC(=O)c2ccc([N+](=O)[O-])cc2Cl)c1O | ? | 11µM | – | – | – | ?
Nc1ccc(Cc2nc3cc4ccccc4cc3[nH]2)cc1 | – | 5.62µM | · | – | ? | –
CCOC(=O)C(=O)NCC(c1cccnc1)N1CCN(c2ccccc2)CC1 (stereo not drawn) | · | – | – | · | – | –
c1ccc(CCc2nc(-c3cccnc3)no2)cc1 | 11.2µM | – | – | – | – | –
C=C(C)c1cccc(C(C)(C)NC(=O)Nc2ccc(C)cn2)c1 | 8.91µM | – | – | – | – | –
COc1cc(CNn2c(C)n[nH]c2=S)cc(Br)c1OCc1ccc(F)cc1 | ? | – | – | – | ? | –
CC1CCC(NC(=O)c2[nH]c(C(F)(F)F)nc2-c2ccccc2)CC1 (stereo not drawn) | · | – | – | · | – | –
COc1ccc(-c2ccc(C(=O)N3CCc4c(cnc(C)c4CNS(=O)(=O)N(C)C)C3)o2)cc1 | · | – | – | · | · | –
O=C(NNC(=O)c1ccc(NC(=O)c2ccccc2)cc1)c1ccc(F)cc1 | – | · | – | – | – | ·
COc1ccc(C(=O)O/N=C(\N)c2ccccn2)cc1 | – | – | 2µM | – | ? | –
CCC1CN(CC(=O)NC(C)c2cn(C)nc2C)Cc2cc(OC)ccc2O1 (stereo not drawn) | · | – | – | · | · | –
CCc1ccc(OCCNC(=O)c2ccccc2SCc2ccc(F)cc2)cc1 | ? | ? | ? | – | ? | –
O=C(c1cnccn1)N1CC(=O)N2[C@@H](CO)[C@H](c3ccc(Br)cc3)[C@@H]2C1 | · | · | · | · | – | ·
Cc1cc(C)c(S(=O)(=O)N2CCN(C(=O)C(C)Cn3nc(C)nc3C)CC2)c(C)c1 (stereo not drawn) | – | – | – | – | – | –
CCOC(=O)Cc1cc(-c2ccccc2)nc2ccc3ccccc3c12 | ? | – | – | – | – | –
O=C1CCCc2ccc3ccccc3c21 | – | – | – | · | – | –
O=C(CSc1nnc(COc2ccc(Cl)cc2)o1)N1CCCCC1 | – | – | – | · | – | –
COc1c(Cl)cc(Cl)cc1CNCCSc1nnnn1C | · | – | – | · | – | –
Cc1ncsc1CCSc1nc2ccccc2c(=O)n1C | – | – | · | – | – | –
CCn1nc(NC(C)=O)c2cc3cccc(C)c3nc21 | ? | · | – | – | – | ·
SMILES | HCV inh | Vaccinia mCherry | FMDV antiviral | Giardia FBPA inh | HCMV inh | Vaccinia Venus
CCc1ccc2nc(N(CCCN(C)C)C(=O)c3ccc(S(=O)(=O)N4CCCc5ccccc54)cc3)sc2c1 | ? | ? | ? | – | -89 | ?
COc1cc2nc(N3CCCN(C)CC3)nc(N(C)C3CCN(C)CC3)c2cc1OC | · | 10µM | · | · | · | 10µM
CN(C)c1ncc2ncc(=O)n(Cc3ccc(F)cc3)c2n1 | · | · | – | – | · | ·
CCOc1ccc(NC(=O)c2cc(C3CC3)nc3c2cnn3C(C)C)cc1OC | 10µM | · | – | · | – | ·
COc1cc(OC)c(OC)cc1/C=C/c1nc2cc3ccccc3cc2c(=O)n1-c1ccccc1Br | · | – | – | · | – | –
Cc1cnc(C(=O)Nc2c(-c3ccccc3)[nH][nH]c2=O)cn1 | · | – | – | · | – | –
Cc1ccc(C(O)c2ncc(-c3ccccc3Cl)[nH]2)cc1F (stereo not drawn) | · | – | – | · | – | –
c1ccc(-c2nc(NCc3ccco3)c3ccccc3n2)nc1 | ? | ? | ? | – | -102.3 | 11.2µM
CCCCCCCCN1C(=O)[C@H](CC(=O)N2CCCC2)C[C@@]2(C(=O)OC)CC(C)(C)CC=C12 | · | ? | – | · | – | ?
CC(C)(C)C(=O)N1CCN(CCN2C(=O)c3cccc4cccc(c34)C2=O)CC1 | – | – | – | – | – | –
Cc1ccc(-c2[nH]ncc2C(=O)c2cccc(F)c2)c(O)c1 | ? | – | – | – | -74.6 | –
O=C(O)CCCCCN1C(=O)/C(=C/c2ccncc2)SC1=S | – | – | – | – | -77 | –
COc1cc2c(NC3CCN(C)CC3)nc(N3CCCN(C)CC3)nc2cc1OCC1CCCCN1 (stereo not drawn) | · | 5µM | · | · | · | 16µM
O=C(Nc1cccc(C(F)(F)F)c1)Nc1nnc([C@@H]2C[C@H](O)[C@@H](CO)O2)s1 | · | – | – | · | ? | –
c1ccc(N2CCN(c3nc(NCc4ccco4)c4ccccc4n3)CC2)cc1 | 1µM | · | 28.2µM | – | – | ?
Cc1ccc(-c2cc(C(=O)N3N=C(C(F)F)CC3(O)C(F)F)c3ccccc3n2)cc1C (stereo not drawn) | ? | – | – | – | -89.2 | ?
CCc1nc(NCC2CCCO2)c2oc3ccccc3c2n1 (stereo not drawn) | ? | · | – | – | -84 | –
CCc1ccc(/C=C(\C)C(=O)c2c(C)cc(C)[nH]c2=O)cc1 | – | ? | – | – | – | ?
CCCOc1ccc(/C=C2\SC(N)=NC2=O)cc1OC | – | · | – | – | – | ·
CCOc1ccccc1C(=O)Nc1nnc(CC)s1 | 11µM | – | – | – | – | –
COc1ccc2c(c1)C(n1ccc3ccccc31)C(=O)N2Cc1ccc(C(C)C)cc1 (stereo not drawn) | · | · | · | · | – | ·
O=C(NCCCN1CCOCC1)c1onc(CSc2ccncc2)c1C(=O)NCCCN1CCOCC1 | – | – | – | · | – | –
CCCCCn1c(SCc2ccncc2)nc2cc(C(=O)NCc3ccco3)ccc2c1=O | 14.1µM | ? | ? | – | – | ?
COc1ccc(C)cc1N(C(=O)c1ccccc1)c1nc2ccccc2s1 | 16µM | – | – | – | – | –
COc1ccc(C2=NOC(C(=O)NCc3ccc(F)cc3)C2)cc1OC (stereo not drawn) | ? | – | – | – | ? | ?
C(=NN=C(NN=Cc1cccs1)NN=Cc1cccs1)c1cccs1 | 10µM | ? | – | · | – | –
CCOC(=O)N1CCN(C(=O)c2ccc3c(c2)NC(=O)/C(=C\c2cccc(C)c2)S3)CC1 | ? | · | ? | – | ? | ·

Screening data deposited in PubChem BioAssay by National Center for Advancing Translational Sciences (NCATS).
